# From PubChem BioAssay
# Activity calls are given as the source filed them. Unless noted, how the calls were made is not given here.
# Experiments:
# [1] = compounds binding Alexa647 anti-His antibody – biochemical, small-molecule microarray, 635 nm fluorescence, artefact control for SMM control protein annotation, primary screen (AID 1128); settings: higher = more signal;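 further: score merges feature fluorescence with signal-to-noise for each printed compound spot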
# [2] = tested on: Human papillomavirus type 1a E7 protein (residues 1-88); test: HPV1a E7 small-molecule binders, primary screen, biochemical, small-molecule microarray, residues 1-88, 635 nm (AID 1129); settings: small-molecule microarray binding, fluorescence 635 nm; higher = more signal
# [3] = biological target: Focal adhesion kinase 1 (Homo sapiens) (UniProt Q05397); test: PTK2 protein binding on printed compound slides – biochemical, small-molecule microarray, 635/667 nm fluorescence, BSA, DTT, primary screen (AID 1130); settings: 635 nm fluorescence, higher = more signal;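 further: composite of spot emission at 667 nm and signal to noise over triplicate slides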
# [4] = tested on: Fibrinogen (Alexa647-labelled); test: Alexa647-fibrinogen binding to printed small molecules – biochemical, small-molecule microarray, 635/667 nm fluorescence, artefact control for SMM control-protein annotation, profiling panel (AID 1131); settings: fibrinogen-A647 binding fluorescence, higher = more signal;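 further: z-score merges 667 nm fluorescence with per-spot signal-to-noise over triplicate slides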
# [5] = biological target: Follistatin (Homo sapiens) (UniProt P19883); test: FST protein binding to printed compounds – biochemical, small-molecule microarray, 635/667 nm fluorescence, primary screen (AID 1132); settings: 635 nm fluorescence, higher = more signal
# [6] = biological target: Fibroblast growth factor 2 (Homo sapiens) (UniProt P09038); test: basic fibroblast growth factor binding to printed compounds – biochemical, small-molecule microarray, 635/667 nm fluorescence, primary screen (AID 1133); settings: FGF2, fluorescence 635/667, higher = more signal
# [7] = JC-1 mitochondrial potential readout, lung cancer cells – cell-based, A549, JC-1 fluorescence, basal, 24 h, 100 nL, profiling panel (AID 1138); settings: higher = more signal;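 further: A549 lung adenocarcinoma cells under basal conditions with no added stimulus; test concentration not given here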
# [8] = tested on: Lefty1; test: Lefty1 protein binding to printed compounds – biochemical, small-molecule microarray, 635/667 nm fluorescence, primary screen (AID 1139); settings: fluorescence 635/667, higher = more signal
# [9] = tested on: wheat germ agglutinin (Triticum aestivum), Alexa647-labelled; test: Alexa647-WGA lectin binding to printed small molecules – biochemical, small-molecule microarray, 635/667 nm fluorescence, artefact control for SMM control-protein annotation, profiling panel (AID 1140); settings: WGA-A647 binding, 635 nm fluorescence, higher = more signal;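 further: score merges 667 nm feature emission with signal to noise over triplicate slides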
# [10] = biological target: Luciferin 4-monooxygenase (Photinus pyralis) (UniProt P08659); test: inhibition of purified Photinus pyralis luciferase – biochemical, luminescence, purified enzyme, 2006 set, primary screen (AID 1141); settings: purified firefly luciferase, SteadyGlo luminescence, 30 min; higher = more signal, called active from +8 up or from −8 down;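 further: cell-free assay with purified firefly luciferase at 100 ng per well in PBS; test concentration not given here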
# [11] = tested on: Wnt5a (protein binding on small-molecule microarray); test: small molecules binding Wnt5a protein – biophysical, small-molecule microarray, 635/667 nm fluorescence, primary screen (AID 1142); settings: 635 nm fluorescence, higher = more signal;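 further: fluorescence read at 667 nm with signal to noise per printed feature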
# [12] = ATP-based viability of Huh7 replicon cells – cell-based, CellTiter-Glo luminescence, basal, 48 h, cytotoxicity control for HCV replication inhibitor project, primary screen (AID 1143); settings: higher = more signal, called active from +8 up or from −8 down;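 further: Huh7 hepatoma cells carrying a hepatitis C replication reporter with no stimulus; test concentration not given here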
# [13] = Pseudomonas biofilm growth suppression – PAO1 strain, BacTiter-Glo luminescence, LB-PBS, primary screen (AID 1144); settings: P. aeruginosa PAO1 biofilm, 12 h, higher = more signal
# [14] = basal CRE-LacZ reporter activity in PC12 – cell-based, unstimulated, primary screen (AID 1145); settings: no forskolin, luminescence, 4.5 h, higher = more signal, called active from +8 up or from −8 down
# [15] = forskolin-driven CRE-LacZ activity in PC12 – cell-based, CRE-LacZ reporter, forskolin-stimulated, primary screen (AID 1146); settings: luminescence, 4.5 h, higher = more signal, called active from +8 up or from −8 down;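 further: PC12 cells with 6xCRE LacZ reporter stimulated by forskolin 10 µM; beta-galactosidase reporter signal reflecting CREB driven transcription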
# [16] = biological target: Streptavidin (Streptomyces avidinii) (UniProt P22629); test: compounds binding control protein streptavidin – biophysical, small-molecule microarray, 635/667 nm fluorescence, artefact control for SMM compound annotation, primary screen (AID 1147); settings: higher = more signal;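 further: signal reflects streptavidin binding to arrayed compounds as a control protein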
# [17] = probe aInhba binding on compound microarray – biochemical, small-molecule microarray, 635/667 nm fluorescence, primary screen (AID 1148); settings: higher = more signal;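 further: score merges 667nm spot fluorescence with signal-to-noise for antibody binding to printed compounds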
# [18] = biological target: Torsin-1A (Homo sapiens) (UniProt O14656); test: TOR1A wild-type binding on microarray – cell lysate, small-molecule microarray, lysate, 635/667 nm, primary screen (AID 1149); settings: COS7 hTOR1A-WT lysate, 635 nm fluorescence, higher = more signal
# [19] = biological target: Torsin-1A (Homo sapiens) (UniProt O14656); test: torsin A mutant lysate binding on microarrays – cell lysate, small-molecule microarray, COS7 lysate, 635/667 nm fluorescence, primary screen (AID 1150); settings: COS7 hTOR1A mutant lysate, 635 nm fluorescence, higher = more signal;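 further: score pools 667 nm emission and signal to noise measuring lysate protein binding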
# [20] = tested on: Sonic hedgehog protein (Shh); test: Sonic hedgehog microarray binding compounds – biochemical, small-molecule microarray, 635/667 nm fluorescence, primary screen (AID 1151); settings: 635 nm fluorescence, higher = more signal;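 further: Shh protein binding to compounds spotted on small-molecule microarray slides; score combines spot fluorescence intensity with signal-to-noise across triplicate slides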
# Chain of Streptavidin (Streptomyces avidinii) (P22629 whole entry, looked up): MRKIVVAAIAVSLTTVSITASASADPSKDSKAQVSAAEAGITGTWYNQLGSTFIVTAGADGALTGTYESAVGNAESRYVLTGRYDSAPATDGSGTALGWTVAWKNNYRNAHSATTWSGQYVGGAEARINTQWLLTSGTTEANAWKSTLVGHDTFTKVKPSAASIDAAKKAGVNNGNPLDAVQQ
# Chain of Torsin-1A (Homo sapiens) (O14656 whole entry, looked up): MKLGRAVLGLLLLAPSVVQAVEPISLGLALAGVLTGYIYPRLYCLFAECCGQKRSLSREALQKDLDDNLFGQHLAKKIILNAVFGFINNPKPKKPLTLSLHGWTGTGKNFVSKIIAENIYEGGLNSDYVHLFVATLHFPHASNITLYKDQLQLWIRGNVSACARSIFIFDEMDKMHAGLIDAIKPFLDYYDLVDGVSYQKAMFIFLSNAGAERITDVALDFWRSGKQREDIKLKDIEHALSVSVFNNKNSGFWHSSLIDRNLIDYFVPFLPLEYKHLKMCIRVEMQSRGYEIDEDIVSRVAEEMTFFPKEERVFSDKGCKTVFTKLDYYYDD
# Chain of Fibroblast growth factor 2 (Homo sapiens) (P09038 whole entry, looked up): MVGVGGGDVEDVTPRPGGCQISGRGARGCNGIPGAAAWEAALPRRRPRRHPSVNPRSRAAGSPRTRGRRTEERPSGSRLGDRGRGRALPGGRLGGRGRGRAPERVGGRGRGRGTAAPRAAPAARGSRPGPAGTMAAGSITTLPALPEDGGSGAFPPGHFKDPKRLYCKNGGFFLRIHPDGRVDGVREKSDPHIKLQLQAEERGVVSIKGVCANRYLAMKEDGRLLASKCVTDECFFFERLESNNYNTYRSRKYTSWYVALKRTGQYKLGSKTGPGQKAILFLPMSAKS
# Chain of Luciferin 4-monooxygenase (Photinus pyralis) (P08659 whole entry, looked up): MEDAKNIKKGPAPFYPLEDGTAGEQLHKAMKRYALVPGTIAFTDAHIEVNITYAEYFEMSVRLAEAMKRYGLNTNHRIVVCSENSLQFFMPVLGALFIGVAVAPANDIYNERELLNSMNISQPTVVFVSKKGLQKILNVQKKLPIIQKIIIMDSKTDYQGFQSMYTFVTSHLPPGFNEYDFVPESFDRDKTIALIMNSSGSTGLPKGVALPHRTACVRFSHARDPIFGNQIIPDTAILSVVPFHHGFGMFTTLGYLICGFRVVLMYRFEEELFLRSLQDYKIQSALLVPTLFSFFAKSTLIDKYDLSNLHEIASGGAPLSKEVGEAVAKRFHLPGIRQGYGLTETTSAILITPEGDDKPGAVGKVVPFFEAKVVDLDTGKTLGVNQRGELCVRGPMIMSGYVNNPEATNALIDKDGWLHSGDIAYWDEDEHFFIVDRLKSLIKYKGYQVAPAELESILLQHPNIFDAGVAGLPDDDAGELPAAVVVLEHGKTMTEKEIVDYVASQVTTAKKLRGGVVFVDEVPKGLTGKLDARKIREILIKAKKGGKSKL
# Chain of Focal adhesion kinase 1 (Homo sapiens) (Q05397 whole entry, looked up): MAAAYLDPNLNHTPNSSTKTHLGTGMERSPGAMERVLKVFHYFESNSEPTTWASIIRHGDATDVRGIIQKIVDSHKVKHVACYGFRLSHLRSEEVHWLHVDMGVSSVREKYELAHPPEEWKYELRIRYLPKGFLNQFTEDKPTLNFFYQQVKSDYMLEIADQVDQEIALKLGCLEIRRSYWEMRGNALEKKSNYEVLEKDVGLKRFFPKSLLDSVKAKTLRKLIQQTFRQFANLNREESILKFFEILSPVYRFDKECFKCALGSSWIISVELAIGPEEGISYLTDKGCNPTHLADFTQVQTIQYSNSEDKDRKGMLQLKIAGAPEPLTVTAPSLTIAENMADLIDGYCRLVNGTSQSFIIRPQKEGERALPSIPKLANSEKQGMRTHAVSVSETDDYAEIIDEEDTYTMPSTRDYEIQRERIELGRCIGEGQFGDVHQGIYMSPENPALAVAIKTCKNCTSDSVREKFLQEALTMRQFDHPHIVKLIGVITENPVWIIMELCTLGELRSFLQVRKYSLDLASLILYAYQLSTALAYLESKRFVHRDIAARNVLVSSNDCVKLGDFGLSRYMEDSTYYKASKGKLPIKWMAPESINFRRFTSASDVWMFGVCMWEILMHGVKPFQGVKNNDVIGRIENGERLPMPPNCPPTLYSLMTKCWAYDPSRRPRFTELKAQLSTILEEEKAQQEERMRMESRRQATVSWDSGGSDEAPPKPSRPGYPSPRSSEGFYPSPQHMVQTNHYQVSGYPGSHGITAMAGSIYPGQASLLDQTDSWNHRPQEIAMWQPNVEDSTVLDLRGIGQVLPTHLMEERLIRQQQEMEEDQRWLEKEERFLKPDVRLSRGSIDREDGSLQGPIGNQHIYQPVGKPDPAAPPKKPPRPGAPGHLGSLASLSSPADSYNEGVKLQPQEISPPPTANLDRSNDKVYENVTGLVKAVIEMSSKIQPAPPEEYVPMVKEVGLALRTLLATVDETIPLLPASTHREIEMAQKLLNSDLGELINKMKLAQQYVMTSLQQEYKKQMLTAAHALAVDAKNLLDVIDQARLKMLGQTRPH
# Chain of Follistatin (Homo sapiens) (P19883 whole entry, looked up): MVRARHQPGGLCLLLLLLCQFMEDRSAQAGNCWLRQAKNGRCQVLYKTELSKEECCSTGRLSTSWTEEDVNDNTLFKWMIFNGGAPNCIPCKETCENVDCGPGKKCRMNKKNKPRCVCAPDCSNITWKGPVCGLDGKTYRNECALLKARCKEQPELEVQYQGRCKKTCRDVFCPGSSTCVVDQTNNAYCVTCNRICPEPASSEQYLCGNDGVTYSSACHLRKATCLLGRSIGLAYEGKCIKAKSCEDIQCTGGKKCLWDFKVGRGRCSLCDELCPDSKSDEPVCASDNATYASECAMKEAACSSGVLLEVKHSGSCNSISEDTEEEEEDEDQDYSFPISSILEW
Compound,composite z-score [1],composite z-score [2],composite z-score [3],composite z-score [4],composite z-score [5],composite z-score [6],z-score [7],composite z-score [8],composite z-score [9],z-score [10],composite z-score [11],z-score [12],z-score [13],z-score [14],z-score [15],composite z-score [16],composite z-score [17],composite z-score [18],composite z-score [19],composite z-score [20]
CO[C@H]1O[C@H](CO)[C@@H](OC(=O)Nc2ccc(C(F)(F)F)cc2)[C@H](OC(=O)Nc2ccc3c(c2)OCO3)[C@@H]1OC(=O)Nc1ccc2c(c1)OCO2,2.18,1.22,1.43,0.607,1.17,0.397,-0.656,0.537,0.729,-17.3 (active),0.246,-4.31 (inactive),0.999 (inactive),0.652 (inactive),-1.93 (inactive),0.273,-0.157,1.81,1.23,0.57
Cc1ccc(S[C@]2(C(=O)NC3CC3)CC(=O)N(Cc3ccccc3)[C@@H]2c2ccc(CO)cc2I)cc1,-0.744,-0.0095,-0.557,-0.394,-0.868,-0.131,2.49,-1.86,-0.567,-1.42 (inactive),-0.232,-2.1 (inactive),-0.0682 (inactive),1.04 (inactive),1.03 (inactive),-0.716,0.235,-1.19,-1.63,-0.517
O=C(CS)NCCCCCCNC(=O)[C@@H]1C[C@@H]2C(=O)NCC(=O)N2[C@@H]1c1cccc(OCCO)c1,3.13,1.23,0.69,-0.993,0.998,1.4,0.609,-0.408,-0.56,-1.02 (inactive),0.136,0.429 (inactive),-0.865 (inactive),-0.252 (inactive),-0.695 (inactive),0.0478,-0.613,1.29,1.28,0.88
C[C@H]1C2[C@H](Cc3ccccc3)NC(=O)[C@]23C(=O)N[C@H](Cc2ccccc2)C(=O)N2CCC[C@H]2C(=O)NC/C=C\C/C=C/C3[C@@H]2O[C@]12C (stereo not given in full),0.102,-0.338,1.11,0.354,0.559,0.212,0.367,0.302,0.737,-0.587 (inactive),0.072,-0.832 (inactive),-1.44 (inactive),0.403 (inactive),-0.399 (inactive),0.206,-0.126,0.221,0.44,0.639
CC(C)c1ccc(NN2C(C(O)c3ccc(B(O)O)cc3)C=CC3C(=O)N(c4ccccc4)C(=O)C32)cc1 (stereo not given),1.24,1.2,0.581,0.952,1.32,-0.159,-0.641,0.481,0.783,-6.16 (inactive),0.262,-0.0793 (inactive),-1.06 (inactive),0.815 (inactive),1.65 (inactive),1.26,0.108,0.201,1.26,0.528
